# Pol beta inh = inhibitors of human DNA polymerase beta | Pol beta primer extension/strand displacement, fluorescence kinetic | P06746 | hit rate 1.3% among 340,000 | Potency, µM (doses to about 114 µM), inactives show at the top dose activity change, negative = inhibition, usual class: inhibitors | AID 485314; note: % is set by controls: 0 for no effect and ±100 for the full control effect
#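 10 nM enzyme + cpd, 15 min RT; start with substrate 50 nM final; read 0 min and after 10 min RT. Corrected, normalized data; 4-parameter Hill curve fit.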
# Pol eta inh = inhibitors of human DNA polymerase eta. Q9Y253. recombinant Pol eta, fluorescent DNA replication assay. Potency, µM (doses to about 114 µM), without a hit: at the highest dose activity change, negative = inhibition, most hits filed as inhibitors. hit rate 1.2% among 390,000; note: % is set by controls: 0 for no effect and ±100 for the full control effect
# Target sequence (Q9Y253 whole entry, looked up): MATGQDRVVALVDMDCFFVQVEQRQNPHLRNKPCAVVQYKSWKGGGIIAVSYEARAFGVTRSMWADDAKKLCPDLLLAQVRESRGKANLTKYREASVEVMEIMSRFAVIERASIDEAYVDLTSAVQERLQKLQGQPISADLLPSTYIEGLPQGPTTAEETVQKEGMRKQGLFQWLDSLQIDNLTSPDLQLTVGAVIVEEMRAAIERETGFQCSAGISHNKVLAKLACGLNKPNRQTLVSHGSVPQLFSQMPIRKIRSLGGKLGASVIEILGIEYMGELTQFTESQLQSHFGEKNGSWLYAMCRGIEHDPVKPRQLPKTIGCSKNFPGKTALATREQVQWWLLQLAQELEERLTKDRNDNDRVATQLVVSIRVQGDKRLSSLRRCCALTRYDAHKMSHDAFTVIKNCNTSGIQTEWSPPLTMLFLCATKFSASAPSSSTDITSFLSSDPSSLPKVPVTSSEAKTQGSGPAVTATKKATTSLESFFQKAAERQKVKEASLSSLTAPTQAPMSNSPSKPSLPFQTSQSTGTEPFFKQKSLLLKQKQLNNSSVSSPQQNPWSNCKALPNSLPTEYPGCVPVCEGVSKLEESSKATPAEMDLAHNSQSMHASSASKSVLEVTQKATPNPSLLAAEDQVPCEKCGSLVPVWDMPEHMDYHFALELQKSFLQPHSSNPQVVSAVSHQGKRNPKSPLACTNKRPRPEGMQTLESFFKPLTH
#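 Pol eta (10 nM) was preincubated with compounds for 15 min at room temperature, after which fluorescent replication substrate (50 nM final) was added to start the reaction. Fluorescence was read kinetically at 0 and 10 min.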
# KAT2A inh = blocks human GCN5L2 histone acetyltransferase | hit rate 0.21% among 390,000 | Potency, µM (highest dose often 58.9 µM), for the others: top-dose activity change, negative = inhibition, actives largely listed as inhibitors | Q92830 | AID 504327 | GCN5L2 HAT assay, ThioGlo1 CoA-SH fluorescence; note: % is set by controls: 0 for no effect and ±100 for the full control effect
#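 Enzyme at 20nM final was mixed with library compounds for 15 min at room temperature. Peptide H3(1-25) at 75uM, acetyl-CoA at 70uM and ThioGlo1 at 50uM were then added. Plates were read immediately and after 20 min (Ex340nm/Em540nm).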
# GLS inhibitor = blocks human kidney-isoform glutaminase activity | GLS enzymatic activity, qHTS titration | O94925 | Potency, µM (titrated, usually from 45.5 µM), for inactives: top-dose activity change, negative = inhibition, usual class: inhibitors | AID 624170 | hit rate 0.21% among 410,000; note: % is set by controls: 0 for no effect and ±100 for the full control effect
#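 Human kidney-isoform GLS in 45 mM KH2PO4 pH 8.2, 0.02% Tween-20, with compound, started with 1mM L-Glutamine (added stock). Glutamate oxidase/HRP/Amplex red coupled fluorescence read at start and after 30 min at RT.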
# POLK inh = DNA polymerase kappa (human) inhibition. Potency, µM (highest dose often 107 µM), for inactives: at the highest dose activity, negative = inhibition, actives largely listed as inhibitors. hit rate 0.53% among 400,000. AID 588579. purified Pol kappa, fluorescent DNA synthesis assay, 10 min; note: % is set by controls: 0 for no effect and ±100 for the full control effect
#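 Kinetic fluorescence readout at 0 and 10 min followed reaction start with substrate at 50 nM final. Beforehand, enzyme (10 nM Pol kappa) stood 15 min with compound at room temperature; buffer-only wells were negative controls.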
# POLI inh = inhibitors of human DNA polymerase iota; AID 588590; hit rate 1% among 390,000; Pol iota fluorescent replication assay, 10 min; Potency, µM (series often up to 115 µM), inactives show at the top dose activity, negative = inhibition, usual class: inhibitors
#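 Fluorescent replication assay read twice, at 0 min and 10 min after adding 50 nM (final) substrate. Enzyme (10 nM) and compounds were first incubated 15 min at room temperature; enzyme-free buffer wells were negative controls.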
# The depositor's hits bear a star; i = inactive; u = inconclusive; x = no result given; [ ] = dose if it differs, or a comment. Rows were chosen to be rich in hits. Some 2.4% of all compounds tested hit in one or more screens of this group. Calls come from the whole dose curve; as a rule, active = well fitted inhibition curve with a large enough effect; inconclusive = small, poorly fitted or top-dose-only effect, or another doubt; inactive = no such curve, though single readings can be large or run the other way. Potency is the fitted concentration of half-maximal effect.
SMILES,Pol beta inh,Pol eta inh,KAT2A inh,GLS inhibitor,POLK inh,POLI inh
Cc1cccc(NC(=O)Cc2cccs2)n1,40µM*,11%,x,0%,-33%,5%
CCCCn1c(SCC(=O)c2ccccc2)nc2ccsc2c1=O,1%,-20%,-5%,12%,-3%,165%
Cc1ccccc1-c1nnc(SCc2ccc(F)cc2)o1,-28%,7%,-19%,5%,-8%,89µM*
Cc1cccc(CC2S/C(=N/N=C/c3ccco3)N(c3ccccc3)C2=O)c1 (stereo not given),35µM*,-9%,-3%,1%,-10%,-4%
Cc1ccc2oc(C(=O)Nc3c(C(=O)Nc4cccc(Cl)c4)oc4ccccc34)cc(=O)c2c1,10%,0%,-5%,-9%,-10%,-8%
Cc1nn(CCCC(=O)NCc2ccccc2)c(=O)c2c1sc1ccccc12,79µM*,x,-17%,6%,u,u
O=S(=O)(O)c1cc(O)c2c(N=Nc3ccc(Nc4ccccc4)c4c(S(=O)(=O)O)cccc34)cc(S(=O)(=O)O)cc2c1,x,x,13µM*,-45%,3.2µM*,x
CC(C)c1ccc(/C=C2\SC(=O)N(CC(=O)NC3CCS(=O)(=O)C3)C2=O)cc1 (stereo not given),u,50µM*,u,-3%,-16%,16µM*
O=C(NCCNCc1ccccc1)c1ccco1,x,50µM*,x,14%,u,20µM*
C[C@@]12C=Cc3occc3[C@H]1CC[C@]13CC(=O)[C@@H](CC[C@H]12)C3,x,x,x,x,-11%,u
Nc1ccn(C2CO[C@H](CO)O2)c(=O)n1 (stereo not given in full),x,x,x,0%,x,x
CSc1ncc(CN2CCN(C3CCN(C(C)C)CC3)C(CCO)C2)cn1 (stereo not given),0%,-12%,-24%,5%,4%,66%
O=C(CSc1ccsc1[N+](=O)[O-])NC1CCCC1,u,56µM*,-13%,4%,-51%,45µM*
S=c1[nH]c2ccccc2s1,x,x,20µM*,-12%[99.4 µM],-13%[60.1 µM],x
CCOc1cc(C(=O)NCc2nc(-c3cccc(C)c3)no2)cc(OCC)c1OCC,5%,-9%,-3%,-11%,-1%,-7%
CN=Cc1nc(-c2ccccc2)oc1O,22%,-15%,-13%,-2%,-2%,u
CCC(C)NC(=O)Cn1c(=O)n(Cc2ccc(C(=O)NCc3ccc(C)cc3)cc2)c(=O)c2ccccc21 (stereo not given),20µM*,u,-3%,8%,8%,43%
CCc1ccc(OCC(=O)NC(=S)Nc2ccc(C)cc2C)c(Br)c1,10%,-2%,u,-2%,-3%,79µM*
O=C(Nc1ccc([N+](=O)[O-])cc1Cl)c1ccccc1O,x,x,x,x,-10%,-16%
Cc1cc(C)cc(C(=O)N/N=C/c2ccoc2)c1,45%,-16%,-2%,2%,-4%,u
COc1cc(/C=C2/SC(=O)NC2=O)ccc1OC(=O)c1ccco1,12%,-8%,-1%,16%,-1%,3%
CNC(=O)c1ccc(Nc2nnc(-c3ccc(O)cc3)c3ccccc23)cc1,-22%,-22%,-3%,u,14%,9%
COc1ccccc1CNC(=O)CSc1nc2nc(C)c(Cc3ccccc3C)c(C)n2n1,11%,-13%,-5%,4%,7%,16%
Cc1ccc(N/C(C(Cl)=C(Cl)Cl)=C(/Cl)[N+](=O)[O-])c(C)c1,-2%,-10%,-3%,21%,0%,16µM*
CO/N=C(\C(=O)N[C@@H]1C(=O)N2C(C(=O)O)=C(COC(C)=O)CS[C@H]12)c1csc(N)n1,x,x,-16%,x,x,x
SMILES,Pol beta inh,Pol eta inh,KAT2A inh,GLS inhibitor,POLK inh,POLI inh
CCOC(=O)c1c(C)c(C(=O)NCCc2ccc(OC)cc2)c(C)n1CC,3%,-24%,1%,-7%,8%,37%
CCOC(=O)c1cnn2c(N)c(C#N)cnc12,-7%,2%,-2%,13%,-4%,-7%
O=c1c2cc(F)ccc2sn1-c1ccc(F)cc1,x,9%,1.8µM*,10µM*,-16%,-11%
CCOc1ccc(N=Nc2c(=O)[nH]n3c(=O)cc(C)[nH]c23)cc1,-3%,-8%,-16%,-2%,-14%,-12%
O=C(COc1ccccc1Cl)NCc1ccco1,-10%,7%,-1%,14%,-3%,6%
CCOC(=O)c1ccc(N(C(=O)c2ccccc2)c2ccccc2)cc1,x,x,x,x,-15%,u
Cc1ccc(N(C)S(=O)(=O)c2nnc(NC(=O)c3ccco3)s2)cc1,30%,-5%,-2%,-7%,9%,29%
CCN1CCN(c2cc(C)c3cc(NC(=O)c4ccc(OC)c(OC)c4)ccc3n2)CC1,8.9µM*,u,-16%,17%,u,u
CC(=O)Nc1cccc(NC(=O)CSc2nc(C3CC3)nc3ccccc23)c1,u,-17%,-2%,4%,-4%,28%
Cc1cc(C)c2c(c1)C(=O)/C(=C/c1ccc(C(=O)O)cc1)CC2,57%,u,-3%,-7%,-12%,u
O=C(Nc1ccc(F)cc1F)c1noc2c1CCC2,22µM*,20µM*,-16%,-21%,-33%,18µM*
Cn1nnnc1Sc1ncnc2scc(-c3ccccc3)c12,28µM*,u,-4%,4%,-12%,u
CC(=O)N(C(C)=O)N1C(=O)/C(=C/c2ccc(Cl)cc2)SC1=S,u,28µM*,-2%,u,-34%,25µM*
CCOc1ccc(C2CC(=O)c3c([nH]c(C(=O)OCC4CCCCC4)c3C)C2)cc1 (stereo not given),-13%,5%,-4%,-2%,-9%,8%
O=c1c2cc(NC(=S)N3CCCC3)ccc2nc2n1CCCCC2,4%,-10%,-6%,-13%,-8%,28%
O=C(CCC(=O)c1cccs1)NCCc1ccc(F)cc1,x,1%,-5%,-1%,-8%,15%
C(=C\c1ccnc2ccccc12)/c1ccccc1,x,x,x,x,-17%,-3%
CN(CC(=O)Nc1ccccc1Cl)C(=O)COC(=O)c1ccc([N+](=O)[O-])s1,x,79µM*,-3%,1%,-13%,u
COc1cc(/C=N/NC(=O)c2cccnc2)ccc1OCC(=O)Nc1ccc(C)cc1,13µM*,u,-24%,-15%,u,u
COC(=O)c1c(C)oc2ccc(N(C(=O)Oc3ccccc3)S(=O)(=O)c3ccc(Cl)c([N+](=O)[O-])c3)cc12,22µM*,u,-15%,-1%,-21%,45µM*
Cc1ccc(-c2csc(C3=C(O)CN(NC(=O)c4ccc([N+](=O)[O-])cc4)C3=N)n2)cc1,u,-2%,-1%,0%,-4%,-9%
Nc1c(C(=O)Nc2ccc(S(=O)(=O)N3CCCC3)cc2)sc2nc3ccc(OC(F)(F)F)cc3cc12,28µM*,40µM*,63%,4%,-6%,u
Cc1cccc(Cn2c(C)c(CNC3CCCCC3)c(C(=O)O)c2C)c1,28%,-11%,-3%,3%,-4%,-12%
N.N.O=C(O)C1(C(=O)O)CCC1.[Pt],8%[57.1 µM],-3%[57.1 µM],x,29%,22µM*,-7%[58.9 µM]

# High-throughput results from PubChem.
